Source: PubChem BioAssay AID434964 (The Scripps Research Institute Molecular Screening Center, 2010)
Some of the results follow. Activity calls are given as the source filed them.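 How the source made its calls: active means average activation exceeds primary screen hit cutoff (cut at about 21% in these data); inactive means the rest.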

Target: Vasopressin V1a receptor (Homo sapiens) (UniProt P37288)
Assay: activators of vasopressin V1R in CHO cells – cell-based, Fluo-8 calcium fluorescence, confirmation (AID 434964);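 further: peak over basal fluorescence ratio during a 100 s FLIPR read; 0% = DMSO only wells and 100% = 3 nM vasopressin wells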
Details: agonist, at 3 µM, active compounds read high

Chain of Vasopressin V1a receptor (Homo sapiens) (P37288 whole entry, looked up): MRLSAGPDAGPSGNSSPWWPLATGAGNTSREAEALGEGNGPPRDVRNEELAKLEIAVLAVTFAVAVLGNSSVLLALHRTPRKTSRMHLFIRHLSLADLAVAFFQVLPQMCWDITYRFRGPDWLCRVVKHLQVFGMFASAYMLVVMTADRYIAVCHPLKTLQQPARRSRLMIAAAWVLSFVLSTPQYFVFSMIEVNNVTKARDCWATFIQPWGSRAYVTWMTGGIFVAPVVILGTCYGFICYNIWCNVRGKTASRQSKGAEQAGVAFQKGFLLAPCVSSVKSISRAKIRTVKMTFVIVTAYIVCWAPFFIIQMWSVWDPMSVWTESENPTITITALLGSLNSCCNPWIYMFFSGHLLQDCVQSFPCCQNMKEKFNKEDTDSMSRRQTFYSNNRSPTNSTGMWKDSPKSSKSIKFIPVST

Row | SMILES | activation
1 | Fc1cccc(Cl)c1COc1ccc(-c2nnco2)cc1 | 2.1% (inactive)
2 | O=c1c2cc(Br)ccc2nc(-c2cccc(Cl)c2)n1O | 31.8% (active)
3 | O=C(c1ccccc1)c1ccc(OCC(O)CN2CCCC2)cc1 (stereo not drawn) | -0.08% (inactive)
4 | CC1(C)S[C@@H]2[C@H](N=CN3CCCCCC3)C(=O)N2[C@H]1C(=O)O | 0.2% (inactive)
5 | CCN(CC)c1ccc2cc(C(N)=O)/c(=N\NC(=O)c3ccncc3)oc2c1 | 21.7% (active)
6 | O=C(CN1CCN(c2cccc(Cl)c2)CC1)Nc1ccc(S(=O)(=O)N2CCOCC2)cc1 | 3.06% (inactive)
7 | Cc1cc(C)c(/C=C2\C(=O)Nc3ccccc32)[nH]1 | 40.5% (active)
8 | CCN(CC)c1ccc(/C=N/NC(=O)c2cnccn2)c(O)c1 | 10.5% (inactive)
